Laboratory results: PubChem BioAssay (EPA / NIEHS)
Several values for one entry are separate records, joined by “and”; a condition that tells them apart may be missing. Equal values may be shown once. Records with an inconclusive call do not appear. Some compounds were tested as several samples or in several runs, with calls that do not always agree. Activity calls are given as the source filed them. Rule for the calls, unless noted: active = hit-call score of the fitted dose curve at least 0.9, where 1 is the maximum; inactive = score below 0.9.

Experiments:
[1] = read-out: Monokine induced gamma interferon (MIG), CXCL9 (gene 4283); assay: BSK_SAg_MIG: BioMAP Diversity Plus: SAg Assay for Monokine induced gamma interferon (MIG) Biomarker Activity (AID 2283092); conditions: primary human HUVEC with PBMC; actives raise or lower the signal
In short: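 ELISA readout of MIG/CXCL9; primary human umbilical vein endothelial cells co-cultured with peripheral blood mononuclear cells; 24 h post-dose; gain/loss fit vs DMSO baseline.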

[2] = BSK_SAg_PBMCCytotoxicity: PBMC Cytotoxicity Assessment in the BioMAP Diversity Plus: SAg Assay (AID 2283093); conditions: primary human HUVEC with PBMC;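 note: PBMC viability measured as Alamar Blue reduction fluorescence at 546/580 nm; fitted both ways against DMSO so a hit may be loss or gain of signal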;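 for AC50: PBMC superantigen activated with SEB plus TSST-1 one hour after compound addition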
In short: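 Compound added to 75,000 PBMC/well for 1 h; SEB and TSST-1 then added at 20 ng/mL final each; 90 h incubation; Alamar Blue 6 h; read 546/580 nm ex/em. Activity fitted bidirectionally relative to DMSO baseline.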

[3] = read-out: Interleukin-8 (IL8), CXCL8 (gene 3576); assay: BSK_SAg_IL8: BioMAP Diversity Plus: SAg Assay for Interleukin-8 (IL8) Biomarker Activity (AID 2283094); conditions: primary human HUVEC with PBMC; actives raise or lower the signal
In short: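 ELISA read-out of IL-8 in a primary human vascular co-culture (umbilical vein endothelium plus PBMC), taken 24 h after compound addition. Values derive from bidirectional fits against DMSO negative controls.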

[4] = BSK_SAg_Proliferation: Cell Proliferation Assessment in the BioMAP Diversity Plus: SAg Assay (AID 2283095); conditions: primary human HUVEC with PBMC;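 note: relative cell number as total protein by SRB absorbance in sub-confluent culture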
In short: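 Cells (endothelium plus PBMC, human primary) were dosed with chemical, cultured 96 h, fixed in 10% TCA and stained with 0.1% SRB. Absorbance at 560 nm gave relative protein, fitted bidirectionally relative to DMSO.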

[5] = BSK_SAg_SRB: Viability Assessment in the BioMAP Diversity Plus: SAg Assay (AID 2283096); conditions: primary human HUVEC with PBMC;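 note: cells read one day after compound addition; hits may be either gain or loss of signal compared with DMSO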
In short: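 Total protein by sulforhodamine B staining, 24 h after dosing, in HUVEC–PBMC co-culture; DMSO-referenced bidirectional fitting.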

[6] = target: human CYP19A1, CYP19A1 (gene 1588) (UniProt P11511); assay: NVS_ADME_hCYP19A1: NovaScreen (NVS) CYP450-related Enzyme Activity (ADME) Assay for human CYP19A1 (AID 2283098; active = hit-call score of the fitted dose curve at least 0.9, where 1 is the maximum;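 for AC50: potency for inhibitors seen as loss of fluorescent enzyme signal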)
In short: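 Biochem, cell-free; recombinant enzyme + specific substrate; fluorescence intensity at 0.5 h post-dose; 10 uM duplicate primary, conc. series for actives; acetonitrile = negative control/baseline; positive and negative controls on every plate.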

[7] = target: human CYP2A6, CYP2A6 (gene 1548) (UniProt P11509); assay: NVS_ADME_hCYP2A6: NovaScreen (NVS) CYP450-related Enzyme Activity (ADME) Assay for human CYP2A6 (AID 2283099; active = hit-call score of the fitted dose curve at least 0.9, where 1 is the maximum)
In short: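 Loss of fluorescence signal relative to acetonitrile vehicle reported CYP2A6 inhibition in a cell-free system using insect-cell-derived enzyme. Readings were taken at 0.5 h; top concentration in follow-up dose series was 20 uM.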

[8] = target: human CYP2D6, CYP2D6 (gene 1565) (UniProt P10635); assay: NVS_ADME_hCYP2D6: NovaScreen (NVS) CYP450-related Enzyme Activity (ADME) Assay for human CYP2D6 (AID 2283107; active = hit-call score of the fitted dose curve at least 0.9, where 1 is the maximum)
In short: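 Biochemical fluorescence assay, insect-cell-derived enzyme. Read at 1 h; inhibition taken from loss of signal against acetonitrile. Screened at 10 uM in duplicate, with concentration series for actives.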

[9] = target: Cytochrome P450 2C19 (Homo sapiens) (UniProt P33261); assay: NVS_ADME_hCYP2C19: NovaScreen (NVS) CYP450-related Enzyme Activity (ADME) Assay for human CYP2C19 (AID 2283113; active = hit-call score of the fitted dose curve at least 0.9, where 1 is the maximum;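 for AC50: potency for inhibition seen as loss of fluorescent signal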)
In short: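 Biochemical CYP2C19 inhibition screen: insect-cell recombinant protein plus fluorescent substrate, 1 h, fluorescence intensity. Acetonitrile defined baseline activity. Single 10 uM concentration in duplicate, with concentration-response follow-up for actives.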

[10] = target: human CYP1A1, CYP1A1 (gene 1543) (UniProt P04798); assay: NVS_ADME_hCYP1A1: NovaScreen (NVS) CYP450-related Enzyme Activity (ADME) Assay for human CYP1A1 (AID 2283100; active = hit-call score of the fitted dose curve at least 0.9, where 1 is the maximum)
In short: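 Inhibition of recombinant CYP1A1 turnover was assessed fluorometrically in a biochemical format 1 h after compound exposure. Testing began at 10 uM in duplicate and progressed to concentration series reaching 20 uM, with on-plate positive and negative controls.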

[11] = target: human CYP2B6, CYP2B6 (gene 1555) (UniProt P20813); assay: NVS_ADME_hCYP2B6: NovaScreen (NVS) CYP450-related Enzyme Activity (ADME) Assay for human CYP2B6 (AID 2283101; active = hit-call score of the fitted dose curve at least 0.9, where 1 is the maximum)
In short: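 Fluorescence-based enzyme activity of recombinant human CYP2B6, measured 1 h post-dose against acetonitrile vehicle baseline. Screened at a single concentration of 10 uM in duplicate before concentration-response follow-up.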

[12] = target: human CYP1A2, CYP1A2 (gene 1544) (UniProt P05177); assay: NVS_ADME_hCYP1A2: NovaScreen (NVS) CYP450-related Enzyme Activity (ADME) Assay for human CYP1A2 (AID 2283102; active = hit-call score of the fitted dose curve at least 0.9, where 1 is the maximum;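 note: potency for inhibition since loss of fluorescence marks reduced CYP1A2 activity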)
In short: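 Inhibition scored as decrease in fluorescent product versus acetonitrile negative control. Enzyme: insect-cell recombinant human CYP1A2, substrate-specific, cell-free. Reading at 0.5 h; 10 uM duplicate initial screen with positive and negative controls on every plate.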

[13] = target: human CYP2J2, CYP2J2 (gene 1573) (UniProt P51589); assay: NVS_ADME_hCYP2J2: NovaScreen (NVS) CYP450-related Enzyme Activity (ADME) Assay for human CYP2J2 (AID 2283106; active = hit-call score of the fitted dose curve at least 0.9, where 1 is the maximum)
In short: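 Cell-free assay of recombinant CYP2J2 with a fluorogenic substrate, read 1 h after dosing; loss of signal versus acetonitrile. Primary screen at 10 uM in duplicate, then concentration-response up to 20 uM for chemicals passing threshold (e.g., 30% inhibition).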

[14] = target: human CYP2C9, CYP2C9 (gene 1559) (UniProt P11712); assay: NVS_ADME_hCYP2C9: NovaScreen (NVS) CYP450-related Enzyme Activity (ADME) Assay for human CYP2C9 (AID 2283108; active = hit-call score of the fitted dose curve at least 0.9, where 1 is the maximum)
In short: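 Fluorescence readout of CYP2C9 activity (SF9-expressed human enzyme) at 0.75 h. The primary screen used 10 uM in duplicate, with concentration-response follow-up for actives; acetonitrile was the negative control.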

[15] = target: rat CYP2A2, Cyp2a2 (gene 24895) (UniProt P15149); assay: NVS_ADME_rCYP2A2: NovaScreen (NVS) CYP450-related Enzyme Activity (ADME) Assay for rat CYP2A2 (AID 2283116; active = hit-call score of the fitted dose curve at least 0.9, where 1 is the maximum)
In short: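 Cell-free recombinant rat CYP2A2 activity with fluorogenic substrate, fluorescence read 0.2 h after dosing. Chemicals screened at 10 uM in duplicate, hits then run in concentration-response up to 20 uM; signal loss versus acetonitrile baseline.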

[16] = target: human CYP2C8, CYP2C8 (gene 1558) (UniProt P10632); assay: NVS_ADME_hCYP2C8: NovaScreen (NVS) CYP450-related Enzyme Activity (ADME) Assay for human CYP2C8 (AID 2283104)
In short: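 Recombinant human CYP2C8 with fluorogenic substrate, 0.5 h, fluorescence intensity; signal loss fitted versus acetonitrile. Screened in duplicate at 10 uM, then actives run in concentration-response up to 20 uM.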

[17] = target: human CYP4F12, CYP4F12 (gene 66002) (UniProt Q9HCS2); assay: NVS_ADME_hCYP4F12: NovaScreen (NVS) CYP450-related Enzyme Activity (ADME) Assay for human CYP4F12 (AID 2283111; active = hit-call score of the fitted dose curve at least 0.9, where 1 is the maximum)
In short: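 Cell-free fluorescence assay of recombinant human CYP4F12 activity on a specific substrate, read 0.5 h after dosing. Primary screen in duplicate at 10 uM, then concentration series for actives; loss of signal fitted against acetonitrile negative control.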

Measured: AC50

Sequence of human CYP2C9, CYP2C9 (gene 1559) (P11712 whole entry, looked up): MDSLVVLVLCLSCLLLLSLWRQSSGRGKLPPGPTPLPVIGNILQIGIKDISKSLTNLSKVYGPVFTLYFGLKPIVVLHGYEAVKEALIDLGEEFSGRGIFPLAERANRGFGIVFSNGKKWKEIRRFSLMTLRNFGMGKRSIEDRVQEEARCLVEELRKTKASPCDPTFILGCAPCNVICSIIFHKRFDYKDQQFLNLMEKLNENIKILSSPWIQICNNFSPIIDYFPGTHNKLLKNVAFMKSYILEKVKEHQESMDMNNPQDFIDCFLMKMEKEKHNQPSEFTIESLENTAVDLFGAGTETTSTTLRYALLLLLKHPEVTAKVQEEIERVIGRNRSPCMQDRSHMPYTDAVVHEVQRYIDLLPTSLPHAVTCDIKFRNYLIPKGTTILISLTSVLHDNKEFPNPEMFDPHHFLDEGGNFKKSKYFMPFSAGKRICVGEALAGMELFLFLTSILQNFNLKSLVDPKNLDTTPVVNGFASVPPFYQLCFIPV
Sequence of human CYP2B6, CYP2B6 (gene 1555) (P20813 whole entry, looked up): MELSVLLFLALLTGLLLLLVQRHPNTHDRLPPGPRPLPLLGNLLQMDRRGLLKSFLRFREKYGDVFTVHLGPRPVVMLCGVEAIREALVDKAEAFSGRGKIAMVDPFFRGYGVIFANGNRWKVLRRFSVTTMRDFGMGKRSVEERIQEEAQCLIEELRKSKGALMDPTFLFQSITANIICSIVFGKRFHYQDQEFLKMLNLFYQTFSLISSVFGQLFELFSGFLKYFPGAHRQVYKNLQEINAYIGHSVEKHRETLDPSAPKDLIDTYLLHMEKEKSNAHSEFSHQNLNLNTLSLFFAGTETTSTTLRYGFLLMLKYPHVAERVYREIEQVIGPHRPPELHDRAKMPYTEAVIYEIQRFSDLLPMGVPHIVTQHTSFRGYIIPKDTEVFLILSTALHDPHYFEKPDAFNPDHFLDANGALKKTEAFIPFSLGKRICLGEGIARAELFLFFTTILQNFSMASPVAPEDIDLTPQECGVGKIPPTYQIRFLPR
Sequence of human CYP19A1, CYP19A1 (gene 1588) (P11511 whole entry, looked up): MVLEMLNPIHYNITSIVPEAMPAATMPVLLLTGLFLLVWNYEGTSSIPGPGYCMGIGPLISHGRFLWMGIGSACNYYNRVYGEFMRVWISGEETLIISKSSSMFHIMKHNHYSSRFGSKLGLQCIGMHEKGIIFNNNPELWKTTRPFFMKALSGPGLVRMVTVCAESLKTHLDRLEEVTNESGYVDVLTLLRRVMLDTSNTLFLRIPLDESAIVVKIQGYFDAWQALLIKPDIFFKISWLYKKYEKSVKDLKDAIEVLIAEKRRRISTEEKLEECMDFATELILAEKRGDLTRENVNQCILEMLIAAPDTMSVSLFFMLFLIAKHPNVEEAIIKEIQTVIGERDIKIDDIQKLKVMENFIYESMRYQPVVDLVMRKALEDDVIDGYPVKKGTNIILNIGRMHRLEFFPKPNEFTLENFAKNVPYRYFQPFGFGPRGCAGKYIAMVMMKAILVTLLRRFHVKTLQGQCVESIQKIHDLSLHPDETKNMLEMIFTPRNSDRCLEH
Sequence of human CYP2A6, CYP2A6 (gene 1548) (P11509 whole entry, looked up): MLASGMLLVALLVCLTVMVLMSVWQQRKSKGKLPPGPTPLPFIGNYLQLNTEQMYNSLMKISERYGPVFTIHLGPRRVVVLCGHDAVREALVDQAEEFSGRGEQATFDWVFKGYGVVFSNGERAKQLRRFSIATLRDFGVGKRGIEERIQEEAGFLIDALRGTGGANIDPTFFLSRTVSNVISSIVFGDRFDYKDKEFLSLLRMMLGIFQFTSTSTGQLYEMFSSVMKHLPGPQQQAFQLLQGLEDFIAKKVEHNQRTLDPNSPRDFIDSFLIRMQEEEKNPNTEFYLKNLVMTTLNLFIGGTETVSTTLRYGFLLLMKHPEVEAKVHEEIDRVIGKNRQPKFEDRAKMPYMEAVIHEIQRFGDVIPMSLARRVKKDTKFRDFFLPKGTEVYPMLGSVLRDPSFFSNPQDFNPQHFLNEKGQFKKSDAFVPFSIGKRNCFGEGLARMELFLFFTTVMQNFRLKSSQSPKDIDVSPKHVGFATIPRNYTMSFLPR
Sequence of rat CYP2A2, Cyp2a2 (gene 24895) (P15149 whole entry, looked up): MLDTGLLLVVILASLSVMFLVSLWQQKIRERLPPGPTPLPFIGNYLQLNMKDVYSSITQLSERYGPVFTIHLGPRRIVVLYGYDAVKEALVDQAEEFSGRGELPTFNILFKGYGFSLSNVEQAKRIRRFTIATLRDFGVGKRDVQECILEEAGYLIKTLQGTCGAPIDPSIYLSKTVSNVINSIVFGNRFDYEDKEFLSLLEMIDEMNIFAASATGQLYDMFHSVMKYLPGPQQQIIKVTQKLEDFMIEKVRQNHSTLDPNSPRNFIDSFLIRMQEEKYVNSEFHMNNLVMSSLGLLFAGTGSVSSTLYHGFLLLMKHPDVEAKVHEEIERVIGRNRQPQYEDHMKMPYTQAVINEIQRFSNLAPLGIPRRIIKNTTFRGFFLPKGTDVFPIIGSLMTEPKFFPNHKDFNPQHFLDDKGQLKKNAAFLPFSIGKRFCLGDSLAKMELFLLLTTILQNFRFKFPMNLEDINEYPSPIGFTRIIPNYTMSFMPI
Sequence of human CYP1A2, CYP1A2 (gene 1544) (P05177 whole entry, looked up): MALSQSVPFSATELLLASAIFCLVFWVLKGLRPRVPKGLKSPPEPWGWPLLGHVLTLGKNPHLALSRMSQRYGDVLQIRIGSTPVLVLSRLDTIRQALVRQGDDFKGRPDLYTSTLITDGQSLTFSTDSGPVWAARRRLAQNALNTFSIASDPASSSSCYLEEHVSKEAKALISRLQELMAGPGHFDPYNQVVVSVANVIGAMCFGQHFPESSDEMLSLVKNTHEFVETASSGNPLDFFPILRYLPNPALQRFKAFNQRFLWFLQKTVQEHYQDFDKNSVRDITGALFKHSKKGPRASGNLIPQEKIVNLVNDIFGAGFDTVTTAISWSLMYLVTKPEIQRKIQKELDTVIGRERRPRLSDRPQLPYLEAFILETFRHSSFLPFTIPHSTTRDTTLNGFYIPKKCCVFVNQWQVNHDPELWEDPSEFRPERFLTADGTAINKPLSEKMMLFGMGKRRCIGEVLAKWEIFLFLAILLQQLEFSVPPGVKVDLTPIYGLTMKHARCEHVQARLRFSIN
Sequence of human CYP2C8, CYP2C8 (gene 1558) (P10632 whole entry, looked up): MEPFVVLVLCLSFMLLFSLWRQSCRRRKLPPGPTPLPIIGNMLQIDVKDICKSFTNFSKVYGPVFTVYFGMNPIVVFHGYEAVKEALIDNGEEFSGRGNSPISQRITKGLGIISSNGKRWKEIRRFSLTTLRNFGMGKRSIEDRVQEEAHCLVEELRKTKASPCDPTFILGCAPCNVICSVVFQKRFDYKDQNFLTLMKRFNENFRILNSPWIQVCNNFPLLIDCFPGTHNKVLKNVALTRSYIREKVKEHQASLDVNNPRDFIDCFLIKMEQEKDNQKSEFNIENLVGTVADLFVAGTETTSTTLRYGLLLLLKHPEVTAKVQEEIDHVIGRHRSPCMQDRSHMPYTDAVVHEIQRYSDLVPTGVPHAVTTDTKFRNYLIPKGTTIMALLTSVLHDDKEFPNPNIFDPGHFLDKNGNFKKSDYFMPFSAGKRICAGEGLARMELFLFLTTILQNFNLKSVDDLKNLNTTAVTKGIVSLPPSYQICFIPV
Sequence of human CYP2D6, CYP2D6 (gene 1565) (P10635 whole entry, looked up): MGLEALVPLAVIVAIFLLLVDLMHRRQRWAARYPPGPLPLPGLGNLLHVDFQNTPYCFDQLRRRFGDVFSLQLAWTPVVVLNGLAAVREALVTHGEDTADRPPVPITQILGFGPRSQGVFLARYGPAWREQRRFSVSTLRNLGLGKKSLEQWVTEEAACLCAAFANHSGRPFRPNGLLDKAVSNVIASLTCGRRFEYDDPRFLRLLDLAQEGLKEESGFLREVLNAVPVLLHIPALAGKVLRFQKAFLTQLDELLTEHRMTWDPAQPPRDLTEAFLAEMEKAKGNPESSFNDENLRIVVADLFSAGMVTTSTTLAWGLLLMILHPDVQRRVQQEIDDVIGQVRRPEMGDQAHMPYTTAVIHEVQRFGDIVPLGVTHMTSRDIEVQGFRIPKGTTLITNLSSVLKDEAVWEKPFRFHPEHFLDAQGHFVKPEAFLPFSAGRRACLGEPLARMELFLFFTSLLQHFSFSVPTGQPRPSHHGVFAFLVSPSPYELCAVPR
Sequence of human CYP2J2, CYP2J2 (gene 1573) (P51589 whole entry, looked up): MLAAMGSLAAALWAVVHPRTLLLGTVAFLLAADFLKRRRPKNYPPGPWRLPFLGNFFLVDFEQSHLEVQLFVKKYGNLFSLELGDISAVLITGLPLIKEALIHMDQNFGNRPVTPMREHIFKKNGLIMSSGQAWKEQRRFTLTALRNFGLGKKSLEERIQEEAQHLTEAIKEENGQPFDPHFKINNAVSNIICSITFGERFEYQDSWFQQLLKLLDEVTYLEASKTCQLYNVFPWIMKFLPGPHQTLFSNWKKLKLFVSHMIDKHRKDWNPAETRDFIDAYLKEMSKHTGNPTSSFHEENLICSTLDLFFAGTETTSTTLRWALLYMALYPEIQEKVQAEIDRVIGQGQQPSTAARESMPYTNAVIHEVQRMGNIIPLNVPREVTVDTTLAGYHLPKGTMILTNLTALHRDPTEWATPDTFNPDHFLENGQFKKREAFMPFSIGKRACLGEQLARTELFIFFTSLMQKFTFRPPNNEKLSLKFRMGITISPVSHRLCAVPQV
Sequence of human CYP1A1, CYP1A1 (gene 1543) (P04798 whole entry, looked up): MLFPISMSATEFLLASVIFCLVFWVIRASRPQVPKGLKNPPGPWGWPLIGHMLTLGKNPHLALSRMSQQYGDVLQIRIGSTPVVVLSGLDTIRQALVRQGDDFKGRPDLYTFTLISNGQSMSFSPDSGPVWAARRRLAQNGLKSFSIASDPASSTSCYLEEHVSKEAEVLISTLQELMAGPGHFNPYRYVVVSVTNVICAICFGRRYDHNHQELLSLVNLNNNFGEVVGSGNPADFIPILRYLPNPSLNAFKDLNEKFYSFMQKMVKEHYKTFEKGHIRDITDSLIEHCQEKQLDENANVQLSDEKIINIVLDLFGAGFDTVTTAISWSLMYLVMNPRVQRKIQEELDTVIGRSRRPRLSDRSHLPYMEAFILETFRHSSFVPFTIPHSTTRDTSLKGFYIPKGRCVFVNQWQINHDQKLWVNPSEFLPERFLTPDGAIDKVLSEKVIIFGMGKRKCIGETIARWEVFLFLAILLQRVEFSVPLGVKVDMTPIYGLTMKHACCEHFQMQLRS

CNC(=O)CSP(=S)(OC)OC
active: [7] 4.5 µM | [9] 2.73 µM
inactive: [1] | [2] | [3] | [4] | [5] | [6] | [8]

Cc1cc(C)nc(NC(=O)NS(=O)(=O)c2ccccc2C(=O)OC2COC2)n1
inactive: [1] | [2] | [3] | [4] | [5]

CCOc1nc(NC)nc(NC(=O)NS(=O)(=O)c2ccccc2C(=O)OC)n1
inactive: [1] | [2] | [3] | [4] | [5]

COc1nn(CSP(=S)(OC)OC)c(=O)s1
inactive: [1] | [2] | [3] | [4] | [5]
active: [6] 1.23 µM | [7] 6.42 µM | [10] 5.47 µM | [11] 0.35 µM | [12] 3.25 µM | [13] 2.06 µM | [8] 3.83 µM | [14] 2.88 µM | [9] 0.124 µM | [15] 4.97 µM

Oc1cc(Cl)ccc1Oc1ccc(Cl)cc1Cl
active: [1] 15.8 µM [middle of 4 runs] | [2] 13.8 µM [middle of 4 runs] | [3] 12.8 µM [middle of 4 runs] | [4] 8.46 µM and 8.15 µM and 6.76 µM | [5] 15.3 µM and 22.3 µM and 14.9 µM | [12] 9.33 µM | [16] 4.51 µM

O=C(O)C(F)(F)C(F)(F)C(F)(F)C(F)(F)C(F)(F)C(F)(F)C(F)(F)F
active: [3] 44.3 µM | [14] 0.237 µM | [15] 2.68 µM
inactive: [1] | [3] | [4] | [5] | [6] | [16] | [14] | [17]

CCC(C)(NC(=O)c1cc(Cl)c(C)c(Cl)c1)C(=O)CCl (stereo not drawn)
inactive: [9]
active: [1] 10.5 µM | [2] 20 µM | [3] 5.75 µM | [4] 1.92 µM | [5] 23.6 µM

CN1CSC(=S)N(C)C1
inactive: [5] | [7]
active: [1] 31.6 µM | [2] 14.4 µM | [3] 20.2 µM | [4] 5.99 µM | [11] 10 µM | [9] 10 µM

CNC(=O)Oc1ccccc1OC(C)C
inactive: [1] | [3] | [4] | [5]

CC(C)OC(=O)Nc1cccc(Cl)c1
active: [5] 1.76 µM
inactive: [1] | [3] | [4]

Clc1ccccc1-c1nnc(-c2ccccc2Cl)nn1
inactive: [1] | [3] | [4] | [5]

CNC(=O)Oc1cccc(N=CN(C)C)c1
active: [4] 17.9 µM
inactive: [1] | [3] | [5]

CCC(C)(C)C(=O)OC1=C(c2ccc(Cl)cc2Cl)C(=O)OC12CCCCC2
active: [1] 21.3 µM | [3] 4.73 µM | [4] 12.3 µM | [5] 32.8 µM

CCC(C)Nc1c([N+](=O)[O-])cc(C(C)(C)C)cc1[N+](=O)[O-] (stereo not drawn)
inactive: [1] | [5]
active: [3] 20 µM | [4] 29.6 µM

O=S1OCC2C(CO1)C1(Cl)C(Cl)=C(Cl)C2(Cl)C1(Cl)Cl (stereo not drawn)
inactive: [6]
active: [1] 34.4 µM | [2] 16.1 µM | [3] 36.6 µM | [4] 14.2 µM | [5] 29 µM | [11] 4.85 µM | [9] 1.64 µM
